This is part of a sample that, as a whole, favours compounds with a hit. Of some 83,000 tested, about 20% had one in any assay.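 Negative percent growth values reflect cell death: -40 means 40% of the cells present at the start died, and -100 means all died.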 The source made the active and inactive calls. How the source made its calls: active means growth percent below 10; inactive means the rest.

The assay concerns HCT-15 colon. The assay can be described thus: NCI-60 one-dose screen, 48 h (100 = growth as untreated, 0 = no growth, -100 = all killed). The settings on record: 10 µM unless noted.
As to `NC(=O)N1N=C(c2cc3ccccc3oc2=O)CC1c1cn(-c2ccccc2)nc1-c1ccc(Cl)cc1` (stereo unspecified), the growth was 19.4% (inactive).
For the molecule `COc1cnc2c(c1)C(=O)c1c-2n(CCCNCC2CC2)c(=O)c2cc(F)ccc12`, the growth is 0.625% (active).
Under `O=C(Nc1cc(F)cc2cccnc12)c1cnc(N2CCOCC2)cn1` stands 32.4% (inactive); under `O=C1[C@H]2Cc3c([nH]c4ccccc34)[C@@H](c3c(Cl)cccc3Cl)N2C(=O)CN1C1CCN(Cc2ccccc2)CC1`, 25.5% (inactive); under `COc1cc(/C=N/n2cnc3oc(-c4ccccc4)cc3c2=N)cc(CN2CCN(C)CC2)c1O`, 81.4% (inactive).
Turning to `Oc1ccc(-c2nnc(SCc3ccc(O)c4ncccc34)n2-c2ccccc2)cc1`, the growth was 20.3% (inactive).
`CN(C)C(=O)c1ccccc1-n1cnc2ccccc2c1=O`: the growth is 97.5% (inactive).
Take `Oc1ccc(CSc2nnc(-c3ccc(Cl)cc3)o2)c2cccnc12`: the growth is 14.4% (inactive).
`NNC(=O)c1sc2nc(-c3cnccn3)cc(-c3cccs3)c2c1N`: the growth was 89.9% (inactive).
With `COc1ccc(OC)c([C@H]2c3[nH]c4ccccc4c3C[C@H]3C(=O)N(CCCCCCC(=O)NO)CC(=O)N23)c1`, the growth was 99.5% (inactive).
On to `CCCCCCCCNC(=O)c1ccc(Cn2c(CCCC)nc3c(N)nc4ccccc4c32)cc1`, for which the growth is -55.8% (active).
For the molecule `O=C1[C@@H]2Cc3c([nH]c4ccccc34)[C@H](c3c(Cl)cccc3Cl)N2C(=O)CN1C1CCN(Cc2c(F)cccc2F)CC1`, the growth was 52.2% (inactive).
Then `O=C(CCCCCCN1CC(=O)N2[C@@H](c3cccc(Cl)c3)c3[nH]c4ccccc4c3C[C@H]2C1=O)NO`, with 85.7% (inactive); and `CC(C)N=C(N/C(N)=N/c1nc2ccccc2s1)NC(C)C`, with 62.5% (inactive).
For the molecule `CCCCOc1ccc(S(=O)(=O)N2CCN(c3nccc(N4CCOCC4)n3)CC2)cc1`, the growth is 7.04% (active).
Take `O=C(NCCCNc1cc(-c2cn(-c3ccccc3)nc2-c2cccc(O)c2)ccn1)Nc1cc(C(F)(F)F)cc(C(F)(F)F)c1`: the growth is 33.4% (inactive).
As for `O=[N+]([O-])c1ccc(-c2nnc(SCc3ccc(O)c4ncccc34)n2-c2ccccc2)cc1`, the growth is 19.2% (inactive).
Then `Cc1ccc(Nc2ncnc3c2c(C)nn3-c2ccc([N+](=O)[O-])cc2)cc1`, with 82.5% (inactive); and `COc1cc2cc(Oc3ccc(NC(=O)Nc4cc(C(F)(F)F)cc(C(F)(F)F)c4)cc3)c(C)nc2cc1OCCN(C)C`, with 103% (inactive).
Under `COc1cc2cc(Oc3ccc(NC(=O)Nc4cccc(C(F)(F)F)c4)cc3)c(C)nc2cc1OCCN(C)C` stands 25% (inactive); under `N/C(=N\c1nc2ccc([N+](=O)[O-])cc2s1)C(Cl)(Cl)Cl`, 70.8% (inactive).
For `Nc1ccc(-c2nnc(SCc3ccc(O)c4ncccc34)o2)cc1`, the growth was 10.2% (inactive).
Consider `COc1ccc(-c2ccnc3c(C#N)c(Nc4ccccc4)nn23)cc1OC`, for which the growth was 88.8% (inactive).
Then `Nc1c(C(=O)c2ccccc2)sc2nc(-c3cnccn3)cc(-c3cccs3)c12`, with 106% (inactive).
In the case of `C/C(=C(/C)C1CC1CCN(C(=O)c1ccccn1)S(=O)(=O)c1ccc(C)cc1)C1CCCCC1` (stereo unspecified), the growth was 91.8% (inactive).
For the molecule `Oc1ccc(CSc2nnc(-c3ccccc3)n2-c2ccccc2)c2cccnc12`, the growth is 13.6% (inactive).
In the case of `Oc1ccc(CSc2nnc(-c3ccc(Oc4ccccc4)cc3)n2-c2ccccc2)c2cccnc12`, the growth was 10.8% (inactive).
In the case of `O=C(CSc1ccc(-c2nc3ccccc3[nH]2)cn1)N1CCN(c2ccccc2F)CC1`, the growth is 72.4% (inactive).
Regarding `COc1cc2cc(Oc3ccc(NC(=O)c4cccc(C(F)(F)F)c4)cc3)c(C)nc2cc1OCCN(C)C`, the growth is -8.74% (active).
Consider `CCCC(=O)NC(c1cccnc1)c1cc(C(C)=O)c2cccnc2c1O` (stereo unspecified), for which the growth was 19.6% (inactive).
Take `O=C(CCCCCCN1CC(=O)N2[C@@H](c3ccc(Cl)c(F)c3)c3[nH]c4ccccc4c3C[C@H]2C1=O)NO`: the growth was 98.6% (inactive).
With `O=C1NC(=O)/C(=C/c2ccc(OCc3cc4ccccc4nc3Cl)cc2)S1`, the growth was 88.3% (inactive).
Then `O=C(O)c1ccc(-n2cc(CNc3ccc(F)cc3)c(-c3ccc(C(F)(F)F)cc3)n2)cc1`, with 65.4% (inactive); and `Oc1ccc(CSc2nnc(-c3ccncc3)o2)c2cccnc12`, with 23% (inactive).
Turning to `COc1ccc(C2C(C#N)=C(N)Oc3c2sc2ccc(C)cc32)cc1` (stereo unspecified), the growth is 19.2% (inactive).
Regarding `Oc1ccc(CSc2nnc(-c3ccncc3)n2-c2ccccc2)c2cccnc12`, the growth is 15.1% (inactive).

Values taken from PubChem BioAssay (NCI).
